Assay results taken from PubChem BioAssay (NCI).
Compounds without any hit were thinned out: in the full panel of roughly 83,000, 20% have a hit.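 Activity criterion: percent growth below 10, measured after cells in 96-well plates were exposed to a single compound concentration for 48 hours.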 A number with no mark means an inactive call. The source made the active and inactive calls.

These molecules were tested on SK-MEL-28 melanoma (assay: NCI-60 one-dose screen, 48 h (100 = growth as untreated, 0 = no growth, -100 = all killed)). Conditions: 10 µM unless noted.
For `C=C1C(=O)O[C@H]2[C@H]1CC/C(COC(=O)c1cn(C)c3ccccc13)=C\CC[C@@]1(C)O[C@@H]21`, the growth was -22% (active).
Molecule `CCOCCc1c(O)nc(SC)[nH]c1=O` has a growth of 99.2%.
For `COc1ccccc1N1CCN(CCCOc2ccc(C(=O)/C=C3/C(=O)Nc4ccccc43)cc2)CC1`, the growth was 86.1%.
For `O=C(CCl)N1CCCc2ccccc21`, the growth was 103%.
In the case of `C#C[C@@]1(O)[C@@H](CO)O[C@@H](n2cc(Br)c3c(N)ncnc32)[C@@H]1O`, the growth is reported as 58.2%.
Molecule `COc1ccc(C(=O)c2cc(F)c(F)c(OC)c2F)cc1OC(=O)CCl` has a growth of 57.9%.
For `Cc1ccccc1NC(=O)c1sc2nc(C)c(C(C)O)cc2c1N` (configuration not stated), the growth was 67.2%.
In the case of `OCCNc1nc(NCCO)nc(Nc2ccc(C3=NN(c4cc(Cl)cc(Cl)c4)C(c4ccc(Cl)cc4)C3)cc2)n1` (configuration not stated), the growth is reported as -55.8% (active).
`COc1ccc(NC(=O)c2sc3nc(C)c(C(C)=O)cc3c2N)cc1` gave a growth of 94.1%.
`Cc1ccc(-c2nc(C#N)c(S(=O)(=O)N(C)CCO)o2)cc1` was tested, and the growth was 82%.
Molecule `O=C(CSC(=S)N1CCCCC1)Nc1ccccc1` has a growth of 104%.
`COc1cc2c(cc1OC)C(Sc1ccc(Cl)cc1)c1c(nc(N)c(C#N)c1N)O2` (configuration not stated) was tested, and the growth was -3.09% (active).
In the case of `COC(=O)c1cncc(C(=O)Nc2ccc(-n3cnc4ccccc43)cc2)c1`, the growth is reported as 103%.
`O=C(/C(=C/c1ccc([N+](=O)[O-])cc1)SCc1ccc(Cl)cc1)c1ccc(F)cc1` showed a growth of 95.8%.
Molecule `CCOC(=O)c1c(-c2ccc(O)cc2)c(C#N)c2c(C#N)c(N)nn2c1N` has a growth of 68.6%.
In the case of `COc1cc(C2=NN(C(C)=O)C(c3cccc(Nc4ccnc5cc(C(F)(F)F)ccc45)c3)C2)cc(OC)c1OC` (configuration not stated), the growth is reported as 66.5%.
In the case of `CC(=O)OC[C@]12CC[C@@H](c3cn(Cc4ccc(Cn5cc([C@@H]6CC[C@]7(COC(C)=O)CC[C@]8(C)[C@H](CC[C@@H]9[C@@]%10(C)CC[C@H](OC(C)=O)C(C)(C)[C@@H]%10CC[C@]98C)[C@@H]67)nn5)cc4)nn3)[C@@H]1[C@H]1CC[C@@H]3[C@@]4(C)CC[C@H](OC(C)=O)C(C)(C)[C@@H]4CC[C@@]3(C)[C@]1(C)CC2`, the growth is reported as 99.8%.
With `COc1ccc(/C=C/C(=O)Nc2ncnc3nc[nH]c23)cc1` the growth was 99.4%.
Molecule `COC(=O)c1ccc2c(c1)NC(=O)[C@@H]1CCCN21` has a growth of 106%.
`COc1cc(NC(=O)COc2cc(C)nc3ccc(OC)cc23)cc(OC)c1` was tested, and the growth was 102%.
Work on `CCOC(=O)c1ccc(Nc2ncnc3ccc(NC(=O)c4ccccc4)cc23)cc1` yielded a growth of 89.6%.
`CCN(CC)CC#CCOC(=O)[C@]1(C)CCC[C@]2(C)[C@H]3C[C@H]4C(C(C)C)=C[C@]3(CC[C@H]21)[C@@H]1C(=O)CCC(=O)[C@@H]14` showed a growth of 66.2%.
For `N#Cc1c(-c2ccc(F)cc2)nc(N/N=C/c2c[nH]c3ccccc23)nc1N1CCOCC1`, the growth was 4.29% (active).
`CN1CCN(CC#CCOC(=O)CNC(=O)[C@]23CCC(C)(C)C[C@H]2C2=CC[C@@H]4[C@@]5(C)CC[C@H](O)C(C)(C)[C@@H]5CC[C@@]4(C)[C@]2(C)CC3)CC1` was tested, and the growth was 104%.
Work on `Nc1c(C(=O)Nc2cccc3ccccc23)sc2nc3c(cc12)COCC3` yielded a growth of 60.6%.
`C#CCOC(=O)[C@]1(C)CCC[C@]2(C)[C@H]3C[C@H]4C(C(C)C)=C[C@]3(CC[C@H]21)[C@@H]1C(=O)CCC(=O)[C@@H]14` gave a growth of 95.3%.
Molecule `COC(=O)c1nc(-c2ccccc2)oc1S(=O)(=O)n1nc(-c2ccccc2)cc1N` has a growth of 89.6%.
For `Cn1c2ccccc2c2c(OC(=O)c3ccccc3)c3c(nc21)-c1ccccc1C3`, the growth was 111%.
For `COc1ccc(-c2cc(-c3nnc(SCC(=O)Nc4ccc(/C(C)=N\O)cc4)o3)c3ccccc3n2)cc1`, the growth was 114%.
For `COc1ccc(C2CC(c3ccc(OC)cc3O)=NN2c2ccc(S(N)(=O)=O)cc2)cc1` (configuration not stated), the growth was 56.1%.
With `CC(=O)c1ccc(NC(=O)CSc2nnc(-c3cc(-c4ccc(Cl)cc4)nc4ccccc34)o2)cc1` the growth was 107%.
Work on `CCOC(=O)c1c(C)nc2c(c1N)/C(=C/c1cccs1)C(=O)N2Cc1ccccc1` yielded a growth of 90.2%.
With `CN(C)[C@@H]1C(=O)C(C(N)=O)=C(O)[C@@]2(O)C(=O)C3=C(O)c4c(O)cc(CN5CCc6ccccc6C5)c(Cl)c4C[C@H]3C[C@@H]12` the growth was -86.6% (active).
`O=C1CC23OC(C(O)c4ccccc4N12)C1C(c2ccccc2)=NOC13` (configuration not stated) gave a growth of 64.1%.
For `N#Cc1nc(-c2ccccc2)oc1S(=O)(=O)NCC(c1ccc(Cl)cc1)N1CCCCC1` (configuration not stated), the growth was 96.3%.
`C#C[C@@]1(O)[C@@H](CO)O[C@@H](n2cc(Cl)c3c(N)ncnc32)[C@@H]1O` gave a growth of 42.6%.
With `COc1ccc(-n2cc(COc3ccc4c5ccnc(C)c5n(CC(C)C)c4c3)nn2)cc1` the growth was 87.4%.
